Abeta yeast res: qHTS for compounds that reverse cellular toxicity of Amyloid beta (A-beta) peptide in yeast: Primary Screen; hit rate 0.063% among 410,000; Potency, µM (top dose mostly 46.1 µM), most hits filed as activators; yeast expressing A-beta42, growth rescue, OD600, 48 h; response scale: 0% DMSO, 100% iron-clioquinol control; note: nearly all actives have a fitted effect of over 55% in size
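Yeast growth medium received pinned compounds, then yeast cells expressing toxic A-beta were added; plates incubated at 30 C for 48 hr. Growth read as absorbance at 600 nm, normalized to DMSO and equimolar FeCl3 plus clioquinol controls.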
aSyn rescue: qHTS of alpha-syn Inhibitors | hit rate 0.14% among 370,000 | Yeast expressing alpha-synuclein, growth rescue, BacTiter-Glo, 24 h | Potency, µM (titrated, usually from 46.1 µM), usual class: activators; note: nearly all actives have a fitted effect of over 65% in size
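Rescue of yeast growth: cells expressing toxic alpha-synuclein, induced in galactose at OD600 0.02, incubated with compound 24 h at 30 C. ATP luminescence quantified growth; inhibitors of toxicity appear as activators.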
FUS suppressor: qHTS for Suppressors of FUS Proteinopathy: Primary screen using FUS-linked yeast assay; S. cerevisiae FUS-expressing, growth rescue, OD600, 24 h; Potency, µM (titrated, usually from 76.6 µM), usual class: activators; hit rate 0.24% among 390,000; note: nearly all actives have a fitted effect of over 55% in size
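Galactose (2%) drives FUS expression in yeast precultured in raffinose; seeding density OD 0.005. Test compounds incubated 24hr at 30C and 99% humidity before absorbance at 600 nm was measured.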
pAkt inh: HTS Assay for Inhibitors of Akt Phophorylation: Primary Screen; activity change, % for hits at 50 µM; Neuro2A IGF-stimulated pAkt S473 HTRF, 20 min; active compounds read low; hit rate 0.32% among 360,000; AID 651550, 2012; in the data active = activity change below about -80%; inconclusive = mostly about -51% to -80%
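Neuro2A cells in DMEM with 0.5% FBS, overnight at 37 deg C, given compound at single 50 µM final, then IGF (6 nM final) for 20 min at 37 deg C. Lysed; phospho-Akt Ser473 by HTRF after 24 h, 665/615 ratio.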
TDP-43 yeast inh: qHTS of TDP-43 Inhibitors; TDP-43 expressing yeast growth rescue, BacTiter-Glo, 24 h; Potency, µM (series often up to 46.1 µM), actives largely listed as activators; hit rate 1.8% among 410,000; AID 652104, 2013; note: nearly all actives have a fitted effect of over 50% in size
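Luminescence from BacTiter-Glo reports growth of TDP-43-expressing yeast after 24 hr at 30 deg C with compound. Cells were raffinose-pregrown to mid-log, then seeded in galactose medium at OD600=0.02.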
Of the large screens only hits and unclear results are named; the others gave an inactive call. This is a sample that favours compounds with a hit; in the whole collection about 2.3% have one here. Unless noted, calls come from the whole dose curve; as a rule, active = well fitted curve in the direction sought with a large enough effect; inconclusive = small, poorly fitted or top-dose-only effect, or another doubt; inactive = no such curve, though single readings can be large; an effect the other way counts as inactive or inconclusive.

CCCC(=O)N1CCN(c2nc(CC(C)C)c3c(c2C#N)CCC3)CC1	FUS suppressor inconclusive, TDP-43 yeast inh 11µM
Cc1nc2ccccc2nc1Nc1cccc(Cl)c1	Abeta yeast res inconclusive, TDP-43 yeast inh 13µM
Cc1ccc2c(CC(=O)N(Cc3ccc(N(C)C)cc3)Cc3ccco3)coc2c1C	none (no result: aSyn rescue, pAkt inh)
Cc1sc2ncn(CC(=O)N3CCN(c4cccc(Cl)c4)CC3)c(=O)c2c1S(=O)(=O)N1CCN(c2ncccn2)CC1	FUS suppressor inconclusive (no result: aSyn rescue, pAkt inh)
c1ccc(-c2ccc(OCCOCCn3cncn3)cc2)cc1	TDP-43 yeast inh 14µM
CC(C)c1cnc2c(c1SCC(=O)Nc1cccc(F)c1)c(=O)n(C)c(=O)n2C	TDP-43 yeast inh 35µM (no result: aSyn rescue, pAkt inh)
O=C(CSc1nc2ccsc2c(=O)n1Cc1ccc(F)cc1)NCc1ccc(Cl)cc1	none (no result: pAkt inh)
O=C(OCC(=O)N1CCN(c2ccccc2)CC1)c1cccc(Cl)c1	FUS suppressor inconclusive, pAkt inh -113.2%
Cc1nc(Oc2ccccc2)c2oc3ccccc3c2n1	TDP-43 yeast inh inconclusive
COC(=O)CN1C(=O)CSc2ccc(S(=O)(=O)Nc3cccc(C)c3)cc21	none (no result: aSyn rescue, pAkt inh)
COC(=O)[C@]12C[C@H](CC(=O)N3CCCC3)C(=O)N(Cc3ccccc3)C1=C[C@H](COCc1ccccc1)O[C@@H]2C	none (no result: Abeta yeast res, aSyn rescue, pAkt inh, TDP-43 yeast inh)
COC(=O)C(C)Oc1ccc(-c2nccc(-c3cccs3)n2)cc1 (configuration not stated)	none
COc1ccc(N2C(=O)c3ccccc3NC2c2ccc(OC)c(COc3ccc(NC(C)=O)cc3)c2)cc1 (configuration not stated)	none (no result: Abeta yeast res, FUS suppressor, pAkt inh, TDP-43 yeast inh)
CCCc1c(C)c2cc(C)ccc2[nH]c1=O	none
COC(=O)c1sc(NC(=O)COc2ccccc2C)nc1C	none
Cc1ccc(-c2nnn(CC(=O)N(CC3CCCO3)C(C(=O)NC3CCCC3)c3ccc(F)cc3)n2)o1 (configuration not stated)	none
COc1cc(CNc2ncnc3c2ncn3[C@H]2CN(Cc3cccc(C(F)(F)F)c3)C[C@@H](COC(C)=O)O2)cc(OC)c1OC	FUS suppressor 20µM
COc1cc(Nc2nc3c(S(=O)(=O)c4ccc(C)c(C)c4)nnn3c3ccsc23)cc(OC)c1	none (no result: aSyn rescue, pAkt inh)
Cc1ccc(CSc2nc3ccsc3c(=O)n2Cc2ccccn2)cc1	TDP-43 yeast inh 35.5µM (no result: FUS suppressor)
O=C(NCCCc1ccccc1)c1cnc2n(c1=O)CCS2	none (no result: pAkt inh)
CCNc1nc(N2CCOCC2)nc(N(c2ccccc2)c2ccccc2)n1	pAkt inh -110%
Cc1ccc2nsnc2c1NS(=O)(=O)c1c(C)ccc2nsnc12	none
Cc1ccc2c(=O)cc(C(=O)N(Cc3ccc(N(C)C)cc3)C3CCS(=O)(=O)C3)oc2c1 (configuration not stated)	none (no result: aSyn rescue, pAkt inh)
O=C1/C(=C/c2ccccc2O)SC(=S)N1Cc1cccnc1	TDP-43 yeast inh 12.6µM
CC(=NO)c1ccc2c(c1)C(=NO)c1ccccc1-2	TDP-43 yeast inh 13µM (no result: FUS suppressor)
Cc1ccc(C)c(OCCn2c(C3CC(=O)N(Cc4ccc(F)cc4)C3)nc3ccccc32)c1 (configuration not stated)	FUS suppressor inconclusive, TDP-43 yeast inh 35.5µM (no result: aSyn rescue, pAkt inh)
CCc1ccc(-n2nc(C)c3c(C(=O)Nc4cccc(C(F)(F)F)c4)cc(C)nc32)cc1	none (no result: aSyn rescue, pAkt inh)
Cc1nc2ccccc2nc1OCc1cccc(Cl)c1	TDP-43 yeast inh 13µM
Cc1nn(C)c2c1c(C(F)(F)F)cc(=O)n2C(C)C(=O)Nc1ccccc1F (configuration not stated)	none (no result: aSyn rescue, pAkt inh)
Cc1nn(-c2ccccn2)c2c1-c1nc(N)sc1CC2	aSyn rescue 13µM (no result: Abeta yeast res, FUS suppressor, pAkt inh, TDP-43 yeast inh)
COc1cc(/C=C/c2nc(C#N)c(N3CCCCCC3)o2)cc(OC)c1OC	none (no result: aSyn rescue, pAkt inh)
